Data from PubChem BioAssay AID818 (SRMLSC, 2007).
Out of some 140,000 compounds screened, about 2,100 (1.5%) were called active. This is one part of a sample in which actives are shown more often than they occur.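 The calls were made as follows: active = viability at or under a set limit, the compound median less 4 SD (cut at about 6% in these data); inactive = the rest.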

assay: primary screen for suppressors of beta-catenin knockout HCT116 cell growth, colon tumor, human (AID 818); settings: CellTiter-Glo, 60 h, at 10 µM, active compounds read low;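 also: 0% = Hyamine 1622 control at 20 µM and 100% = untreated cell control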

Compound | viability
COc1ccc(CN2CN(C(C)C)CSC2=S)cc1 | 5.75% (active)
CC(C)(C)c1ccc(C(=O)NCCn2c(N)c(C#N)c3nc4ccccc4nc32)cc1 | 66.5% (inactive)
Cc1cccc(NC(=O)Cn2c(=O)n(Cc3ccccc3)c(=O)c3c(C)c(C)sc32)c1 | 77% (inactive)
CCCCCCc1cc2cc(-c3nnc(-c4ccccc4)o3)c(=O)oc2cc1O | 1.64% (active)
S=c1[nH]nc(-c2cccnc2)n1/N=C/C(Cl)=C\c1ccccc1 | 10.2% (inactive)
CC(C)(C)CC(C)(C)NCC(O)COCCOc1ccc(Br)cc1 (stereo not drawn) | 1.6% (active)
Cc1ccc(C(=O)Oc2coc(CSc3nnc(NC(=O)c4cccs4)s3)cc2=O)cc1C | 96.1% (inactive)
N#C/C(=C(/O)COC(=O)COc1ccc(Cl)cc1)c1nc2ccccc2[nH]1 | 5.63% (active)
O=C(CC1NCCNC1=O)Nc1cc(Cl)cc(Cl)c1 (stereo not drawn) | 87.8% (inactive)
COc1ccc(C(=O)OCC(=O)NC(=O)CCSc2ccccc2)cc1 | 97.4% (inactive)
CC1=C(C)CC(C(=O)NNC(=O)c2csc3c2CCC(C(C)(C)C)C3)C(C(=O)O)C1 (stereo not drawn) | 95.9% (inactive)
O=c1[nH]n(-c2cccc(Cl)c2)c2ncccc12 | 85.9% (inactive)
FC(F)Oc1ccccc1NC(=S)Nc1cccc(Cl)c1Cl | 94.2% (inactive)
CCC(C)(C)C1CCC(=NNC(=O)c2ccc(Br)o2)CC1 (stereo not drawn) | 94.6% (inactive)
O=c1c2sccc2nc(SCc2cc(=O)n3ccccc3n2)n1-c1ccc(Br)cc1 | 59.1% (inactive)
O=C(O)c1ccccc1-c1ccccc1C(=O)Nc1cccc2ccccc12 | 90.2% (inactive)
Fc1ccc2c(c1)C(c1cccnc1)=NNC(c1cccs1)=N2 | 40.4% (inactive)
CCN1CCCC1CNc1ncnc2c1[nH]c1ccc(F)cc12 (stereo not drawn) | 82.2% (inactive)
Cc1cc2c(c(=O)n1Cc1ccco1)C(c1ccccc1)C(C#N)=C(N)O2 (stereo not drawn) | 105% (inactive)
Nc1ccc(Nc2ccccc2)cc1 | 5.41% (active)

Compound | viability
COc1ccc(-n2c(C)nc3c(cnn3-c3ccccc3)c2=O)cc1 | 29.9% (inactive)
CCCNC(=O)OC[C@H]1O[C@H](CCO/N=C/[C@@H](NS(=O)(=O)c2ccc(C)cc2)[C@H](C)/C=C/CC(=O)OC)C=C[C@@H]1Oc1ccc(OC)cc1 | 0.62% (active)
Cc1noc(COc2ccccc2OCC(O)CNC(C)(C)C)n1 (stereo not drawn) | 98.6% (inactive)
CC(C)OCCCNc1ncnc2c1[nH]c1ccc(F)cc12 | 9.7% (inactive)
O=C(NN1C(=O)C2C3C=CC(C3)C2C1=O)c1ccco1 (stereo not drawn) | 93.7% (inactive)
O=C(CC(O)(C(F)(F)F)C(F)(F)F)Nc1ccc(Cl)c(Cl)c1 | 2.26% (active)
CC(=O)N1CC(C)c2scc(C)[n+]2-c2ccccc21 (stereo not drawn) | 91.2% (inactive)
CCOc1ccc2nc(Cl)c(C3CC(c4ccccc4)=NN3C(=O)c3cccs3)cc2c1 (stereo not drawn) | 1.68% (active)
COc1ccc(/C(C)=N/NC(=O)CCC(=O)Nc2ccc(Cl)cc2Cl)c(OC)c1 | 91.2% (inactive)
CSCC[C@H](NC(=O)OC(C)(C)C)C(=O)N/N=C/c1cc2ccc(C)cc2nc1Cl | 1.02% (active)
COc1ccc(C2Nc3ccccc3C(=O)N2c2ccc(F)cc2)cc1Cn1nnc2ccccc21 (stereo not drawn) | 69.3% (inactive)
CSc1nc2ccccc2cc1/C=C(\C#N)c1ccc(Cl)cc1Cl | 4.22% (active)
CC(=O)Nc1ccc(S(=O)(=O)NCC(=O)OCc2cc(=O)oc3ccc4ccccc4c23)cc1 | 83.8% (inactive)
C/C(=N\NC(=O)c1cc2c(s1)CCC(C)C2)c1cccnc1 (stereo not drawn) | 66.6% (inactive)
O=C1OC(c2ccc(Cl)cc2)=N/C1=C\c1cccnc1 | 95.6% (inactive)
CC(=O)COc1ccc2c(-c3ccccc3)cc(=O)oc2c1 | 95.5% (inactive)
COc1ccc(C)cc1Nc1nc(-c2c(C)[nH]c3ccccc23)cs1 | 89.8% (inactive)
Cc1cc(C(C)(C)C)cc(C)c1N | 100% (inactive)
Brc1ccc(-c2csc(N/N=C/c3ccc4c(c3)OCO4)n2)cc1 | 84.8% (inactive)
Cc1ccc(C(=O)NC(C)c2ccccc2)cc1Br (stereo not drawn) | 83.5% (inactive)

Compound | viability
Cc1ccc(C)c(NC(CC(=O)c2ccccc2)C(=O)OCC(=O)c2cccs2)c1 (stereo not drawn) | 86.5% (inactive)
NC1=NC(=O)S/C1=C\c1ccc(O)cc1 | 78.6% (inactive)
COc1ccc(Nc2cc(C)nc(-n3nc(C)cc3C)n2)cc1 | 15.2% (inactive)
NNc1nc2c(Cl)cccc2s1 | 83.6% (inactive)
CC(C)n1c(C(O)c2ccccc2)nc2ccccc21 (stereo not drawn) | 110% (inactive)
COc1ccccc1NC(=O)CCCc1c[nH]c2ccccc12 | 101% (inactive)
COc1cc(/C=N\NC(=O)CNC(=O)c2cccc([N+](=O)[O-])c2)ccc1O | 79% (inactive)
Cn1cc([N+](=O)[O-])c(C(=O)Nc2ccc3c(c2)OCCO3)n1 | 5.15% (active)
COc1ccccc1-n1nnnc1S(=O)(=O)Cc1ccc(Cl)cc1 | 2.91% (active)
COc1ccc2c(-c3ccccc3)cc(SCC(=O)N(C)C3CCS(=O)(=O)C3)nc2c1 (stereo not drawn) | 81.2% (inactive)
CC[C@H]1CN2CCc3cc(OC)c(OC)cc3[C@@H]2C[C@@H]1C[C@H]1NCCc2cc(OC)c(OC)cc21 | 4.12% (active)
CCOC(=O)c1c(C)[nH]c(=S)c(C#N)c1-c1ccccc1 | 101% (inactive)
Oc1c(Br)cccc1/C=N/Nc1c(F)c(F)c(F)c(F)c1F | 51% (inactive)
COc1ccc(C2NC(=S)NC3=C2CCc2ccccc23)cc1OC (stereo not drawn) | 81.8% (inactive)
O=C(Nc1cccc(F)c1)c1coc(=O)c(Br)c1 | 45% (inactive)
COC(C(=O)Nc1ccc(C(C)=O)cc1)c1ccccc1 (stereo not drawn) | 85.5% (inactive)
Cc1nn(-c2ccccc2)c(-n2cccc2)c1C(=O)O | 95.6% (inactive)
COc1cccc(NC(=S)NCc2ccco2)c1 | 96.7% (inactive)
